# Measured values: PubChem BioAssay (EPA / NIEHS)
# Calls of active or inactive are those of the source. How the source made its calls: active means hit-call score of the fitted dose curve at least 0.9, where 1 is the maximum; inactive means score below 0.9.
# Assay: ATG_TGFb_CIS: Attagene CIS-FACTORIAL HepG2 Assay for human Transforming Growth Factor (TGF) (AID 2282967)
# Details: HepG2 Attagene CIS TGFb reporter, mRNA transcription; actives raise or lower the signal
# Experimental: ATG_CIS is a cell-based, multiplexed-readout assay that uses HepG2, a human liver cell line, with measurements taken at 24 hours after chemical dosing in a 24-well plate.ATG_TGFb_CIS is one of 52 assay component(s) measured or calculated from the ATG_CIS assay. It is designed to make measurements of mRNA induction, a form of inducible reporter, as detected with fluorescence intensity signals by Reverse transcription polymerase chain reaction (RT-PCR) and Capillary electrophoresis technology.Data from the assay component ATG_TGFb_CIS was analyzed into 1 assay endpoint. This assay endpoint, ATG_TGFb_CIS, was analyzed with bidirectional fitting relative to DMSO as the negative control and baseline of activity. Using a type of inducible reporter, measures of mRNA for gain or loss-of-signal activity can be used to understand the reporter gene at the transcription factor-level as they relate to the gene TGFB1. Furthermore, this assay endpoint can be referred to as a primary readout, because this assay has produced multiple assay endpoints where this one serves a reporter gene function. To generalize the intended target to other relatable targets, this assay endpoint is annotated to the growth factor intended target family, where the subfamily is transforming growth factor beta.
# Human liver HepG2 cells are transiently transfected with multiple reporter transcription units (MRTUs) in 6-well plates using FuGene 6 reagent (Roche; 3 ml FuGene/1 mg DNA). The MRTU constructs are regulated by a cis-regulating element (promoter). […] A major difference between the CIS and TRANS system is that in CIS activities of endogenous TFs are measured, whereas the TRANS assay evaluates changes in activities of exogenous, chimeric NR-Gal4 proteins. […] At the end of 24 hour incubation, total RNA was isolated using TriZol reagent (Invitrogen). The isolated RNA is then reverse-transcribed using oligo(dT) primer and Mo-MLV reverse transcriptase (Invitrogen) with DNAse I (Ambion) treatment for 30 min. The one-tenth of the produced cDNA was amplified by PCR using Taq DNA polymerase (Invitrogen) and two reporter sequence-specific primers. The PCR products were fluorescently labeled by primer extension with 6-arboxyfluorescein (6-FAM) 5'-labeled reporter sequence-specific primer (2 min at 95 C, 20 s at 68 C and 10 min at 72 C) and these products were digested with 5U of HpaI (New England Biolabs) for 2h at 37 C. The fragments were purified using Qiaquick PCR columns (Qiagen), analyzed on an ABI 3130xL genetic analyzer (Applied Biosystems) with peak positions identified by using a set of X-rhodamine (ROX)-labeled MapMarker1000 molecular weight standards (BioVentures). The raw capillary electrophoresis data was processed using Attagraph software (Attagene).
Structure (SMILES),outcome,AC50
CC[C@H]1OC(=O)[C@H](C)[C@@H](O[C@H]2C[C@@](C)(OC)[C@@H](O)[C@H](C)O2)[C@H](C)[C@@H](O[C@@H]2O[C@H](C)C[C@H](N(C)C)[C@H]2O)[C@](C)(O)C[C@@H](C)C(=O)[C@H](C)[C@@H](O)[C@]1(C)O,inactive,
CC(C)c1cccc(C(C)C)c1N1C(=O)c2ccc(O)cc2C1=O,inactive,
On1ccccc1=S,inactive,
CCCCCCCCCCCCc1ccccc1,inactive,
O=C(O)c1cc(N=Nc2ccc(S(=O)(=O)Nc3ccccn3)cc2)ccc1O,inactive,
CCC(C)(C)C(=O)O[C@H]1C[C@@H](C)C=C2C=C[C@H](C)[C@H](CC[C@@H]3C[C@@H](O)CC(=O)O3)[C@H]21,inactive,
CCCN(C1CCN(C(=O)C2CCNCC2)CC1)[C@@H]1CCc2ccc(OC)cc2C1,inactive,
Nc1ccc(Nc2ccccc2)cc1,inactive,
CN(C)c1ccc(N=NS(=O)(=O)O)cc1,inactive,
CN(C)c1ccc(Cc2ccc(N(C)C)cc2)cc1,,130 µM (active)
O=C(O)c1cccc(Oc2ccccc2)c1,inactive,
CCNc1ccccc1,inactive,
COc1ccc(-n2nc(C(F)F)cc2-c2ccc(S(C)=O)cc2)cc1 (stereo not given),inactive,
CC(=O)OCCC(C)C,inactive,
Clc1nc(Cl)c(Cl)c(Cl)c1Cl,inactive,
O=C1OC(=O)C2C3C=CC(C3)C12 (stereo not given),inactive,
O=C(OC[C@H]1O[C@@H](OC(=O)c2cc(O)c(O)c(OC(=O)c3cc(O)c(O)c(O)c3)c2)[C@H](OC(=O)c2cc(O)c(O)c(OC(=O)c3cc(O)c(O)c(O)c3)c2)[C@@H](OC(=O)c2cc(O)c(O)c(OC(=O)c3cc(O)c(O)c(O)c3)c2)[C@@H]1OC(=O)c1cc(O)c(O)c(OC(=O)c2cc(O)c(O)c(O)c2)c1)c1cc(O)c(O)c(OC(=O)c2cc(O)c(O)c(O)c2)c1,inactive,
CCCC(=O)OCC,inactive,
CC[C@H]1CC[C@H](NCc2cc3c(cc2OC)[C@H]2C[C@H]2C(=O)N3C)[C@H](c2ccccc2)N1,inactive,
CC1(C)C(=O)N(Br)C(=O)N1Br,inactive,

Structure (SMILES),outcome,AC50
C=CCCCCCCCCC(=O)O,inactive,
CCCCC(CC)COC(=O)c1ccc(C(=O)OCC(CC)CCCC)cc1 (stereo not given),inactive,
COc1cccc(-c2ccc(/C=C\CN3CCCCCC3)cc2Cl)c1,inactive,
COC(=O)c1c(Cl)c(Cl)c(C(=O)OC)c(Cl)c1Cl,inactive,
CCOC(=O)c1ccc(C2CCC(NC[C@H](O)COc3ccc(O)c(NS(C)(=O)=O)c3)CC2)cc1 (stereo not given in full),inactive,
CCOCCOCCOCCO,inactive,
CCc1cc(SCc2sc(-c3ccc(C(F)(F)F)cc3)nc2CN2CCN(c3ccc(OC)cc3)CC2)ccc1OCC(=O)O,inactive,
CCOC(=O)CC(CC(=O)OCC)(OC(C)=O)C(=O)OCC,inactive,
O=C1CCCCCN1,inactive,
CCCCCCc1ccc(O)cc1O,inactive,
NC(=O)NO,inactive,
O=c1[nH]c2ccc(S(=O)CCN3CCC(Cc4ccc(F)cc4)CC3)cc2o1 (stereo not given),inactive,
Cn1cnc([N+](=O)[O-])c1Sc1ncnc2nc[nH]c12,inactive,
COC(=O)c1ccccc1O,inactive,
O=C(O)c1cccc(N(Cc2cccnc2)c2ccc(OC(F)F)c(OC(F)F)c2)c1,inactive,
Fc1ccccc1[C@@H](F)COC1CCC(Nc2ncnc3[nH]ncc23)CC1 (stereo not given in full),inactive,
CC/C(=C\C(=N/O)C(N)=O)C(C)[N+](=O)[O-] (stereo not given),inactive,
Cc1c(-c2cccnc2)c2ccccc2n1CCCCC(=O)O,inactive,
Cc1ccc(N)cc1O,inactive,
CC(C)(O)c1coc(S(=O)(=O)NC(=O)Nc2c3c(cc4c2CCC4)CCC3)c1,inactive,
